# Measurements as given in PubChem BioAssay AID2284163 (EPA ToxCast).
# Active and inactive are the calls of the source. Rule for the calls: active = hit-call score of the fitted dose curve at least 0.9, where 1 is the maximum; inactive = score below 0.9.
# Target: Oxytocin receptor (Homo sapiens) (UniProt P30559)
# Experiment: ERF_FR_GPCR_hOXTR: Eurofins (ERF) G Protein-Coupled Receptor (GPCR) Radioligand Binding LeadHunter Assay for human Vasopressin / Oxytocin Receptor OT Agonism
# Protocol: ERF_FR_GPCR_hOXTR is a biochemical, single-readout assay that uses extracted gene-proteins in a cell-free assay. Measurements were taken 2 hour after chemical dosing in a 96-well plate. See OT Human Vasopressin / Oxytocin GPCR Binding (Agonist Radioligand) Assay, Cerep.ERF_FR_GPCR_hOXTR is an assay component calculated from the ERF_FR_GPCR_hOXTR assay. It is designed to measure radioligand binding using a type of binding reporter as detected by scintillation counting with radiometry technology.Data from the assay component ERF_FR_GPCR_hOXTR was analyzed at the assay endpoint, ERF_FR_GPCR_hOXTR, in the positive analysis fitting direction relative to DMSO as the negative control and baseline of activity. Using a type of binding reporter, gain-of-signal activity can be used to understand changes in binding as they relate to gene OXTR. To generalize the intended target to other relatable targets, this assay endpoint is annotated to the gpcr intended target family, where the subfamily is vasopressin and oxytocin.
# Human cells are incubated for 60 minutes at room temprature with [3H] Oxytocin ligand (0.8 nM) and OXYTOCIN as control inhibitor. Test Sample Requirements: Minimum for 1) Screen: 60 ul of 10 mM stock -OR- 1 mg (pre-weighed) for 10 uM final testing. 2) Dose Response: 90 ul of 10 mM stock -OR- 1 mg (pre-weighed) for a top concentration at 10 uM.
# Sequence of Oxytocin receptor (Homo sapiens) (P30559 whole entry, looked up): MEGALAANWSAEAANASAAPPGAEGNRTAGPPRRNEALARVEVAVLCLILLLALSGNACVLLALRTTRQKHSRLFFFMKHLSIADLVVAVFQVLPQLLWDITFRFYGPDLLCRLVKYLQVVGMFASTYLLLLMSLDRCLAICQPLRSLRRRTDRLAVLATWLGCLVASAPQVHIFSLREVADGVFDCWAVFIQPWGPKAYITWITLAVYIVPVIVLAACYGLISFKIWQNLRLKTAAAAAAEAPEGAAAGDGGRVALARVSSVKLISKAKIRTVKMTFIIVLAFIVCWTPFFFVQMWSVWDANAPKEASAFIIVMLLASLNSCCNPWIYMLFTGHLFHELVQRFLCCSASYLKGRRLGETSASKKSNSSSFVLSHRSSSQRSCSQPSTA
row,SMILES,outcome
1,CCCCC[C@H](O)CC(=O)CCc1ccc(O)c(OC)c1,inactive
